Test results published in the supplement of paper PMC6555819.

How the values were obtained:
Experiment in all cases: PBM binding z-score (relative to random genomic background probes); higher = stronger binding; sequences stand for … in GC…GCGATTGACAGCGTAGAATGAAGG
[1] = test system: RARb homodimer (NR concentration 270 nM)
How it was run: (§1)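 Random background probes are the reference for binding z-scores. These scores derive from regression-normalized fluorescence on custom Agilent 4×180K protein-binding microarrays incubated 1 h with ligand-free nuclear receptor dimers. Binding was detected with antibodies against each partner (one per run).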

[2] = test system: RARg:RXRa (NR concentration 270 nM, RXRa partner concentration 90 nM)
How it was run: as §1

[3] = test system: RARg homodimer (NR concentration 270 nM)
How it was run: as §1

[4] = test system: RXRa DBDmut IVT, anti-RXR (DBD mutation: RXRa K156A/R161A, NR concentration 90 nM)
How it was run: as §1

[5] = test system: RXRa homodimer (NR concentration 180 nM)
How it was run: as §1

[6] = test system: THRa:RXRa (NR concentration 90 nM, RXRa partner concentration 90 nM)
How it was run: as §1

[7] = test system: THRa homodimer (NR concentration 90 nM)
How it was run: as §1

[8] = test system: VDR homodimer (NR concentration 270 nM)
How it was run: as §1

Row | Sequence | PBM binding z-score [1] | PBM binding z-score [2] | PBM binding z-score [3] | PBM binding z-score [4] | PBM binding z-score [5] | PBM binding z-score [6] | PBM binding z-score [7] | PBM binding z-score [8]
1 | CGTCAAAGTTCAAGGGAACGTAACAGAAAGCAGC | 3.52 | 4.97 | 5.93 | 4.46 | 4.17 | 1.72 | -0.254 | 2.72
2 | CCTAGTTGGTCAAGGTCAAACACGCTATAGGTAC | 4.29 | 4.69 | 4.37 | 2.71 | 4.76 | 4.07 | 3.39 | 4.52
3 | ATATGTAGGTTATCGGGTGATTCAGTTTGCGCAT | 1.27 | 0.897 | 0.751 | 0.935 | 1.26 | 1.27 | 1.49 | 0.83
4 | TCTCGGGGGACACGAAGGTCAGAGCTTTCCAGAG | 4.17 | 4.68 | 5.9 | 1.89 | 3 | 3.32 | 1.58 | 1.76
5 | CCAGACAGGTGCAAGGTAACTCAGTCTGGTACGC | -0.106 | -0.306 | -0.108 | 0.584 | 0.00435 | 0.379 | 0.244 | 0.489
6 | TCATATAGGTAAAAGGTAAAAGTCGGTGTGGTAA | 0.553 | 0.857 | 0.169 | 1.88 | 1.94 | 0.886 | 0.222 | 0.494
7 | CCTTACGGGTCAAGGTTAGAGCACGGGTGGTACG | 3.19 | 4.77 | 4.65 | -0.0809 | 4.97 | 2.94 | 0.656 | 1.05
8 | ACTCGGCGGACAAAGGTCAGAGCTACGCCAGTGA | 4.19 | 5.15 | 4.72 | 0.437 | 4.46 | 2.39 | 0.00347 | 0.793
9 | TTACGAAGGTGAGCTGAGGTCGTTGATCCAACTC | 1.6 | 1.37 | 1.23 | 0.439 | 1.27 | 4.56 | 1.78 | 2.57
10 | TTGAGTAGGTTAGGGGCATTCAGAATGGCGTCGA | 1.7 | 0.491 | 0.689 | 0.378 | 0.569 | 1.14 | 1.29 | 1.51
11 | CATACAGGGTCAGCTAGGCCAGAGTAGGGACGGC | 3.14 | 4.44 | 4.26 | 1.44 | 4.42 | 3.1 | 0.753 | 1.32
12 | TCATATAGGTAAATGCTAGGTGAAAGTACGATCT | 0.7 | 0.683 | 0.548 | 1.67 | 1.26 | 1.6 | 0.701 | 0.431
13 | GCTGCTAGGTCAGGTCGGTCAGCTAACGGGTACG | 3.44 | 3.03 | 4.28 | 0.46 | 1.23 | 2.48 | 0.932 | 0.733
14 | ATCTCTAGGTACGACTCAGTTCAGTGAAGAACGC | 0.848 | 0.255 | 0.331 | 1.19 | 0.123 | 0.879 | 0.878 | 2.02
15 | CAAACTATGTCACGAAAGGTCAAAGTCGAATGAC | 5.15 | 6.02 | 5.58 | 1.55 | 6.73 | 4.49 | 1.4 | 2.8
16 | TCTATTAGTTGAAGGGCAAGCGACGAGTCCGTTT | 1.28 | 0.558 | 0.708 | 1.59 | 0.725 | 0.196 | 0.0509 | 1.23
17 | GGAATGAGGGCAAAGTTGATAGCATCTGTCGACG | 1.42 | 2.19 | 1.83 | 2.73 | 2.31 | 1.89 | 0.391 | 1.75
18 | CGAACTAGGTCATTGACAGGAAAGTGAATAGTAA | 2.15 | 3.65 | 3.62 | 2.19 | 2.61 | 2.27 | 0.512 | 0.797
19 | TATCGGAGGACACGAAAGGTCAGAGCTCGACATC | 5.03 | 4.79 | 5.31 | 0.361 | 4.07 | 3.95 | 1.59 | 1.67

Row | Sequence | PBM binding z-score [1] | PBM binding z-score [2] | PBM binding z-score [3] | PBM binding z-score [4] | PBM binding z-score [5] | PBM binding z-score [6] | PBM binding z-score [7] | PBM binding z-score [8]
20 | TCTTGTAGATCAATAGGGGTTAAGAAAGTGCGCT | 1.26 | 1.07 | 0.498 | 1.53 | 2.18 | 2.19 | 0.19 | 0.671
21 | CCTTACGGGTCATGGTTATAGCACGGGTGGTACG | 3.03 | 4.4 | 3.82 | 0.187 | 4.81 | 2.67 | -0.082 | 0.582
22 | TGAATGAGGTTAAAGATCAGCGAACGTGGCGTCG | 0.498 | 2.34 | 1.26 | 1.56 | 3.59 | 2.39 | 0.17 | 0.749
23 | TCTAATTGGTCAAAGGTCACACACTCGAAATGCG | 4.96 | 7.28 | 6.41 | 2.51 | 8.16 | 4.13 | 2.44 | 3.16
24 | GCTTGTAGTTCAAGGTTAAGAAAGACTAAGCTAA | 1.6 | 2.24 | 2.5 | 1.91 | 2.17 | 2.09 | 0.091 | 0.851
25 | AGTCAAAGTTCACTAGGTAACTTAAGATTCAGCT | 3.53 | 4.86 | 5.58 | 4.13 | 3.94 | 2.03 | 0.269 | 3.85
26 | CTTCAAAGTTCAAGGTAACGTAACAGAAAGCAGC | 3.62 | 5.19 | 6.14 | 4.34 | 4.62 | 2.96 | 1.34 | 3.44
27 | CGACCAAGGTCAGAGAGGTCAGTGAATGCCGAGT | 5.37 | 6.34 | 7.04 | 3.34 | 5.82 | 4.15 | 2.11 | 5.63
28 | ATATGTAGGTTAGCTGGGGTCAGTCAGACTAGGC | 3.61 | 3.36 | 2.88 | 0.894 | 3.64 | 5.02 | 2.36 | 2.29
29 | ACTATTAGTTGACTTAGGGCCACCGATACGACGC | 0.765 | 0.549 | 0.739 | 0.785 | 0.774 | 2.48 | 0.956 | 0.47
30 | CCTACTGGACCACGAAAGGTCATTGATTCAGTGA | 4.5 | 4.44 | 3.94 | 1.31 | 5.46 | 3.36 | 1.6 | 2.68
31 | AGAATGAGGTTAAGATCTGGGAAACAGAATACAT | 0.808 | 2.11 | 1.54 | 1.04 | 2.48 | 2.26 | 0.582 | 0.27
32 | TCTCGGAGGACACGAAGGTCAGAGCCTTCCAGAG | 3.54 | 3.52 | 4.07 | 0.518 | 2.04 | 2.66 | 0.555 | 1.24
33 | CCGAGTACGTTATGGGGCATTCAGGCAACGGTGA | 0.358 | -0.121 | -0.0152 | 3 | -0.121 | 0.188 | -0.521 | 1.4
34 | CCTACTGGGCCATCAGGTCATTTATATCAACGTT | 2.44 | 1.8 | 1.64 | 0.641 | 0.891 | 3.14 | 3.01 | 1.61
35 | ATCGAATGGTCGACGAGGTGAGTATACACCGTTT | -0.00631 | 0.294 | 0.526 | -0.27 | 0.305 | 1.03 | 0.408 | -0.381
36 | GCGACTGGGGCATCACCAGGTTACCATAACTTAA | 0.954 | 0.961 | 0.521 | -0.237 | 0.427 | 1.92 | 0.551 | -0.267
37 | ATATGTAGGTTAAGGGTCATACAGGTTGGTTCGC | 4.12 | 5.01 | 3.57 | 2.4 | 6.23 | 3.48 | 1.48 | 4.2
38 | TAGCCTAGGTCATGCCGGCCAGTATAGTGTCGGC | 2.79 | 3.6 | 3.93 | 0.522 | 2.62 | 2.72 | 0.854 | 0.14

Row | Sequence | PBM binding z-score [1] | PBM binding z-score [2] | PBM binding z-score [3] | PBM binding z-score [4] | PBM binding z-score [5] | PBM binding z-score [6] | PBM binding z-score [7] | PBM binding z-score [8]
39 | CCTGACGGGTCACTGACAGGTTATAGCATTTGGA | 2.98 | 5.4 | 4.25 | 1.04 | 4.25 | 2.44 | 0.0984 | 0.76
40 | GCTTGTAGATCAAGGCTAAGAAAGACTAAGCTAA | -0.854 | -0.533 | -0.429 | -0.427 | -0.497 | -0.5 | -1.37 | -0.708
41 | CCTATTAGTTGACCATACGGGCAACCGAAGCTCG | 1.12 | 0.753 | 0.421 | 0.337 | 0.116 | 0.0977 | 0.187 | 0.509
42 | CAGCCTAGGGCAGGGCCAGTATAGGAGGAACGTT | 0.0483 | -0.0952 | 0.654 | -1.36 | -0.507 | -0.901 | -0.998 | -0.621
43 | CGTACTAGGTCATCCAGGACAGTGAATACATTGA | 3.35 | 3.73 | 4.47 | 2.15 | 2.67 | 3.76 | 2.4 | 1.81
44 | TCTCAGAGGACACGAAGGTCAGAGCTTTCCAGAG | 3.88 | 3.73 | 4.66 | 1.38 | 1.97 | 2.79 | 0.738 | 1.62
45 | ATCGAAAGGTCGAGGTGACTATAGAGAAAGGGAA | 2.73 | 4.4 | 4.53 | 1.37 | 4.45 | 2.9 | 0.607 | 0.269
46 | CAAACTAGGTCACAGAGGTAAAAGTCCGTGCGTA | 3.54 | 4.87 | 5.32 | 1.95 | 3.93 | 3.71 | 1.63 | 2.01
47 | TCGAGTAGGTTATTCGGGGCATTCAGCCAACATA | 0.766 | 0.44 | 0.448 | 0.744 | 0.31 | 2.61 | 0.314 | 0.9
48 | CTAACTAGGTCAGAACAGGACAGTGAAGGATGAT | 2.03 | 1.85 | 3.26 | 0.797 | 1.07 | 3.55 | 0.222 | -0.144
49 | CGTCCAAGGTCGAGGTCAGTGAAAGAGACTCGAA | 4.16 | 4.8 | 5.32 | 2.57 | 4.65 | 3.93 | 2.42 | 2.96
50 | TCTATTAGTTGATTAGGGCTACCGAAACAGCGGA | -0.115 | 0.318 | 0.15 | 0.904 | 0.363 | 0.166 | -0.0313 | 0.356
51 | TAGCCTAGGTCAGATCGGGCTAGTATACGCTATA | 1.59 | 2.48 | 3.26 | -0.66 | 1.34 | 3.37 | -0.538 | -0.698
52 | AGAATGAGGTTACCAAAGATAAGGGAAACGCTTG | 0.456 | 1.85 | 1.54 | 1.02 | 2.18 | 2.55 | 0.618 | 0.393
53 | TTACCAAGGTGAAAGCTCGTTGATGCACGCCTTG | 0.13 | 0.342 | 0.28 | -0.23 | 0.617 | 1.38 | 0.107 | -0.644
54 | TCTGCTAGGTCAGATGGTCAGCTAACGAGCTGCC | 2.5 | 3.25 | 4.16 | 0.506 | 1.84 | 1.51 | -0.192 | -0.819
55 | GCTTGCAGGCCATTTGGGTCACTCAATGACGGGC | 1.87 | 1.31 | 1.56 | 0.31 | 0.653 | 2.07 | 0.686 | 0.751
56 | CCGCGGAGGACAACAGGAGGTCAGAGCTGCCAGA | 3.47 | 3.63 | 3.65 | 0.503 | 1.98 | 2.83 | 1.18 | 1.55
